# Source: PubChem BioAssay
# ASM inhibitor = Inhibitors of Secretory Acid Sphingomyelinase (S-ASM): qHTS. Sphingomyelin phosphodiesterase (Homo sapiens), P17405. placental ASM, HMU-PC fluorogenic substrate, 60 min. Potency, µM (top dose mostly 57.5 µM), for inactives: at the highest dose activity change, negative = inhibition, actives largely listed as inhibitors. 340,000 compounds, 0.006% hits. AID 504937, 2011
#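 Fluorescence read-out (Ex 386 nm, Em 447 nm) after stopping the reaction at pH 10. Enzyme: ASM from human placenta; substrate HMU-PC0, 9 uM final; 60 min, 37 °C. Compound preincubation 10 min, ambient temperature.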
# TDP1 inh = qHTS Assay for Inhibitors of Tyrosyl-DNA Phosphodiesterase (TDP1); AID 485290, 2010; recombinant TDP1, AlphaScreen DNA substrate cleavage; Tyrosyl-DNA phosphodiesterase 1 (Homo sapiens), Q9NUW8; 350,000 compounds, 0.28% hits; Potency, µM (highest dose often 130 µM), inactives show at the top dose activity change, negative = inhibition, usual class: inhibitors; note: % is set by controls: 0 for no effect and ±100 for the full control effect; nearly all actives have a fitted effect of over 40% in size
#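 Compounds were preincubated with Tdp1 (1 nM final) for 15 min at room temperature before substrate (15 nM final) started a 5 min reaction; beads (10 ug/ml final) were then added for 10 min before AlphaScreen detection.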
# Pin1 inh = qHTS Assay to Find Inhibitors of Pin1; 390,000 compounds, 0.009% hits; Pin1 FP peptide displacement, HiFluor488, 10 min; Potency, µM (doses to about 115 µM), without a hit: top-dose activity, negative = inhibition, most hits filed as inhibitors; active = well fitted inhibition curve with a large enough effect in the polarisation, with a control signal flat, not every such curve was filed as active; inconclusive = small, poorly fitted or top-dose-only effect, or effect the other way, or a change in a side signal; inactive = no such curve, though single readings can be large or run the other way; the % refers to the polarisation; note: % is set by controls: 0 for no effect and ±100 for the full control effect
# VDR inh = Inhibitors of the vitamin D receptor (VDR): qHTS. Vitamin D3 receptor (Homo sapiens), P11473. VDR-SRC2-3 peptide fluorescence polarization, 2 h. Potency, µM, without a hit: max response, negative = inhibition, usual class: inhibitors. 400,000 compounds, 0.93% hits. AID 504847, 2011; note: % is set by controls: 0 for no effect and ±100 for the full control effect
#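 Fluorescence polarization assay measuring small-molecule disruption of VDR binding to the coregulator peptide SRC2-3. Compounds were pin-transferred (23 nl) into the reagent mix and incubated 2 h at room temperature before reading.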
# Tb PFK inh = qHTS Assay to Find Inhibitors of T. brucei phosphofructokinase | ATP-dependent 6-phosphofructokinase (Trypanosoma brucei brucei), O15648 | T. brucei PFK, ADP-Glo luminescence | Potency, µM (titrated, usually from 57.5 µM), without a hit: at the top dose activity, negative = inhibition, most hits filed as inhibitors | 330,000 compounds, 0.17% hits;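 note: 0% = uninhibited 1x PFK enzyme wells and -100% = no-enzyme wells; nearly all actives have a fitted effect of over 60% in size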
#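 ADP-Glo luminescence quantified ADP after 45 min at room temperature, with 1.25 nM T. brucei PFK, 0.1 mM ATP and 0.5 mM fructose-6-phosphate in pH 8.0 TEA buffer. qHTS titrations up to 57 µM; curves classified by quality.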
# PLK1 PBD block = qHTS for Inhibitors of PLK1-PDB (polo-like kinase 1 - polo-box domain): Primary Screen; Serine/threonine-protein kinase PLK1 (Homo sapiens), P53350; Plk1 PBD binding of FITC phosphopeptide, fluorescence polarization; Potency, µM, without a hit: max response, negative = inhibition, most hits filed as inhibitors; 360,000 compounds, 2.8% hits; note: series mostly up to about 57 µM; % is set by controls: 0 for no effect and ±100 for the full control effect; nearly all actives have a fitted effect of over 65% in size
# Target sequence (P53350 whole entry, looked up, the tested form may be a part): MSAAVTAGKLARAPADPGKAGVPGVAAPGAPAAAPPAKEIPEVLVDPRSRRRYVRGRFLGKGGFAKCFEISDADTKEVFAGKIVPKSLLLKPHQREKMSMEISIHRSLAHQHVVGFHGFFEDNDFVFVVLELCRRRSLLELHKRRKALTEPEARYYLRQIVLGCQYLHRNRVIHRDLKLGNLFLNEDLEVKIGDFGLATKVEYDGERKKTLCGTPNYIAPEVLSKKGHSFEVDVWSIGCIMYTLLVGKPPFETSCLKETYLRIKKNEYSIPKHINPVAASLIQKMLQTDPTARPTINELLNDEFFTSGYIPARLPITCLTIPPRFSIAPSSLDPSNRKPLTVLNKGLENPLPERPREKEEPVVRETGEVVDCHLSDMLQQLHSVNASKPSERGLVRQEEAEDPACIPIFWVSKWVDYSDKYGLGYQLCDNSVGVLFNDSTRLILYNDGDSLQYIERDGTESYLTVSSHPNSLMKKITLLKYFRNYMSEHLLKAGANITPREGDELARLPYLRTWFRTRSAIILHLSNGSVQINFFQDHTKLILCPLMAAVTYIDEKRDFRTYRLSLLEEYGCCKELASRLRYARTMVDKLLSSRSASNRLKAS
# Active calls of the source: *; ? = inconclusive; . = not tested or not shown; [ ] = dose if it differs, or a comment. The list is not random: actives were taken first. Their share in the collection is about 3.1%. Unless noted, calls come from the whole dose curve; as a rule, active = well fitted curve in the direction sought with a large enough effect; inconclusive = small, poorly fitted or top-dose-only effect, or another doubt; inactive = no such curve, though single readings can be large; an effect the other way counts as inactive or inconclusive. Potency is the fitted concentration of half-maximal effect.
SMILES,ASM inhibitor,TDP1 inh,Pin1 inh,VDR inh,Tb PFK inh,PLK1 PBD block
CCCc1cc(F)c(S(=O)(=O)N2CCN(S(=O)(=O)c3ccc4c(c3)OCCO4)CC2)cc1F,.,0%,0%,.,.,.
CCc1ccc(NC(=O)Nc2cc(C(=O)O)ccc2N2CC3CC(C2)c2cccc(=O)n2C3)cc1 (stereo unspecified),5%,3%,-9%,-12%,-2%,-14%
Cc1ccc(Nc2nc(Nc3ccc(Cl)cc3)nc(N3CCOCC3)n2)cc1,.,-2%,37%,?,.,.
CCOC(=O)c1nn(-c2ccc(C)c(C)c2)c(=O)c2c(N)scc12,-8%,3%,12%,8%,12%,17µM*
O=c1[nH]cc(C#Cc2ccccc2)c2ncncc12,.,1%,-6%,4%,.,.
C=CCN1c2ccccc2[C@]23C[C@@H](C(=O)OC)N(S(=O)(=O)c4cccs4)C2=NC(C(=O)OC)=C(C(=O)OC)[C@H]13,.,18%[12.3 µM],.,.,.,.
CCOC(=O)C(C(=O)c1ccccc1)[C@H](CCc1ccccc1)NC(=O)OC (stereo partly specified),.,8%,.,-19%,.,.
Cc1ccc(/C=N/Nc2ccnc3cc(Cl)ccc23)c(C)c1,255%,8%,2%,-12%,-1%,27µM*
COc1cc(-c2noc(-c3ccc(NCc4cccnc4)c([N+](=O)[O-])c3)n2)cc(OC)c1OC,.,9%,6%,7%,.,.
CC(=O)Nc1ccc(Sc2ccccc2C(=O)Nc2ccc(F)cc2)cn1,-2%,3%,-5%,-10%,0%,19µM*
O=c1c(Br)ccc(Br)cc1Br,0%,.,-9%,10µM*,.,0.53µM*
CCC(CC)c1nnc(NC(=O)c2ccco2)s1,0%,0%,5%,2%,-6%,21µM*
Nc1cccc(-c2nnc3n2CCCCC3)c1,1%,3%,-3%,-17%,-5%,17µM*
CNC(=O)/C(C#N)=C\c1ccc(CNS(=O)(=O)c2ccccc2)o1,7%,8%,1%,-7%,2%,-11%
O=C(NN1CCOCC1)c1ccc(Cl)cc1Cl,4%,.,-12%,-3%,.,-12%
CCN1/C(=C\C=C2\C(=O)N(C)C(=S)N2C)Sc2ccccc21,0%,0%,44%,-6%,-4%,-17%
COCc1cccc(C2=CC(=O)C[C@H](c3ccc(F)cc3)C2)c1,1%,-7%,1%,?,4%,30µM*
CCNC(=O)NC(=O)CSc1ccc2ccccc2c1,1%,-4%,0%,?,-2%,27µM*
CC[C@H]1C=C[C@@H](C(C(=O)OC)C(=O)OC)CN1C(C)=O,1%,.,20%,79µM*,.,27µM*
CC(=C\c1ccccc1)/C=C1/SC(=S)N(CCC(=O)O)C1=O,-4%,.,?,-22%,0%,-30%
O=C(O)CNc1nc(-c2ccccc2)c2cc([N+](=O)[O-])ccc2n1,5%,-1%,15%,-25%,0%,-7%
COc1ccc(C(=O)NCCC(=O)N2CCC3(CC2)NCCc2[nH]cnc23)cc1,0%,4%,-6%,?,1%,27µM*
CC(=O)C1=C(O)C(=O)N(C)C1c1ccccc1[N+](=O)[O-] (stereo unspecified),9%,-11%,-2%,?,-3%,27µM*
Cc1cc(SCC(=O)Nc2ccc3[nH]c(=O)[nH]c3c2)nc2ccccc12,1%,45µM*,?,1%,-4%,-3%
O=C(O)C1CC(=O)N(Cc2ccc(F)cc2)C1 (stereo unspecified),2%,9%,-5%,-12%,1%,27µM*
SMILES,ASM inhibitor,TDP1 inh,Pin1 inh,VDR inh,Tb PFK inh,PLK1 PBD block
COCCCNC(=O)C1CCN(C(=O)c2ccc(-n3ccc4ccccc43)s2)CC1,.,0%,3%,9%,.,.
CCOC(=O)C1CCN(CCC(=O)Nc2ccccc2OC)CC1,.,-2%[12.3 µM],4%,3%,.,.
c1ccc(SSc2ccccn2)nc1,4%,.,-2%,3.2µM*,.,0.67µM*
CCOc1ccc(/C=C/c2nc3ccccc3n2S(=O)(=O)c2cccc(Cl)c2)cc1,.,7%,3%,-1%,.,.
COc1cccc(OC)c1NC(=O)Cn1nc(C)c2ccccc2c1=O,0%,.,0%,-23%,-3%,30µM*
COc1ccc(CCNC(=O)CCc2c(C)c3cc4c(C)coc4c(C)c3oc2=O)cc1OC,.,2%,-3%,9%,.,.
CN(C)Cc1c(C(=O)N/N=C/c2ccc(-c3ccccc3)cc2)nnn1-c1nonc1N,-1%,1%,-2%,?,0%,21µM*
COc1cc(NC(=O)c2cc([N+](=O)[O-])ccc2NC(=O)CNCc2ccccn2)cc(OC)c1,-2%,56µM*,?,3%,1%,-5%
